Only a selection was taken, and hits are over-represented in it overall.
Pf Dd2 inh – blocks in vitro growth of P. falciparum Dd2. P. falciparum Dd2 growth, SYBR Green, 72 h. actives 4.3% (n = 120,000). Potency, µM (doses to about 28.9 µM), for the others: top-dose activity, negative = inhibition, hits mostly inhibitors; active = well fitted inhibition curve with a large enough effect;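 note: plate controls were DMSO vehicle for no effect and reference drug for full effect; nearly all actives have a fitted effect of over 65% in size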
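Readout: SYBR Green fluorescence, 485 nm excitation, 535 nm emission, after ~16 h lysis at 37C. Before that, Dd2-infected red cells (2.5% hematocrit) grew 72 h with compound, 29 uM top final concentration.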
* = called active by the depositor; [ ] = remark or other dose. Potency is the fitted concentration of half-maximal effect.

`Cc1ccc(/C=C/C(=O)Nc2ccc3nc(N4CCC(C)CC4)cc(C)c3c2)cc1` gave Pf Dd2 inh -5%.
`COCCCNC(=O)c1ccc(-n2c(-c3ccccc3)cc3c2CCCCC3)cc1` gave Pf Dd2 inh 5µM*.
For N#Cc1ccccc1S(=O)(=O)N[C@H]1CO[C@H]2[C@@H]1OC[C@H]2OC(=O)Nc1cccc(C(F)(F)F)c1 the results were Pf Dd2 inh -10%.
For COc1ccc(NC(=O)c2ccco2)cc1NC(=O)COc1ccccc1 the results were Pf Dd2 inh 1%.
For O=C(O)CCCC(=O)N1Cc2ccccc2CC2(CCCCN2Cc2ccncc2)C1 (stereo not drawn) the results were Pf Dd2 inh 7%.
Screening CS(=O)(=O)N1CCCC(c2nc(-c3cccnc3)no2)CCNC(=O)CC1 (stereo not drawn) returned Pf Dd2 inh -12%.
CO[C@H]1C(=O)N(C2CCN(S(=O)(=O)c3ccccc3)CC2)[C@H]1c1ccncc1 was read as Pf Dd2 inh 21%.
Screening CNC(=O)NC[C@H]1CCN(Cc2ccc(OC)c(C)c2)C[C@H]1N(C)C returned Pf Dd2 inh -4%.
`CCN(CC)Cc1ccc2c(c1)CN(C(=O)c1cccc(F)c1)CCO2` gave Pf Dd2 inh 6.3µM*.
For N#Cc1ccc(CN2CCC3(CC(c4cccc(C(F)(F)F)c4)=NO3)C2)cc1 (stereo not drawn) the results were Pf Dd2 inh -18%.
Screening CCc1cc(=O)n(CC(=O)NCc2ccc(OC)c(OC)c2)c(N2CCOCC2)n1 returned Pf Dd2 inh inactive.
Screening CNC(=O)c1cc(-c2ccc(OC)nc2)cc2c1OCCN2Cc1cccnc1 returned Pf Dd2 inh inactive.
For Cc1sc2ccn(Cc3ccc(F)cc3)c(=O)c2c1C(=O)NCc1cccs1 the results were Pf Dd2 inh -14%.
Screening Cc1ccccc1CC(=O)N1CC[C@@H]2CN(S(C)(=O)=O)[C@@H]2C1 returned Pf Dd2 inh 43%.
Screening Cc1noc([C@H]2CCN(C(=O)NCc3ccccc3)C[C@H]2NC(=O)C2CC2)n1 returned Pf Dd2 inh inactive[5.79 µM].
COc1ccc(C)cc1-c1ccc(COc2ccc3c(cnn3CCC(=O)O)c2)cc1 was read as Pf Dd2 inh inactive.
For CC1=C[C@@H](CNCCN2CCOCC2)[C@H](C(C)C)C[C@H]1Cc1nnc(-c2ccccc2)o1 the results were Pf Dd2 inh 4µM*.
For Cc1ncsc1CN1C(=O)CO[C@H](c2ccc(NC(=O)c3ccc(F)cc3)cc2)[C@H]1CO the results were Pf Dd2 inh -17%.
COCCN1CC(CO)C2(CCN(C(=O)COc3ccccc3)CC2)C1 (stereo not drawn) was read as Pf Dd2 inh -19%.
O=C1Nc2ccccc2CN(C/C=C/c2ccccc2)C12CCNC2 (stereo not drawn) was read as Pf Dd2 inh 11µM*.
COc1cccc(N2C(=O)NC(=NC3CCCCC3)C23CCN(Cc2ccccc2)CC3)c1 was read as Pf Dd2 inh -19%.
For COc1cccc(NC(=O)Nc2ccc3nc(N4CCN(C)CC4)cc(C)c3c2)c1 the results were Pf Dd2 inh 2.5µM*.
`COCC(=O)N[C@H]1CC[C@]2(C)CC[C@@H]3[C@H](OC(=O)[C@H]3C)[C@H]2[C@@H]1C` gave Pf Dd2 inh -7%[44.1 µM].
For Cc1ccc(S(=O)(=O)c2cn(CC(=O)Nc3cccc(Cl)c3)c3ccccc3c2=O)cc1 the results were Pf Dd2 inh inactive.
For CC[S+](=O)([O-])NC1CCN(C(=O)N2CC3CC(C2)[C@H]2CCCC(=O)N2C3)CC1 (stereo partly drawn) the results were Pf Dd2 inh 8%.
Screening CC(C)(C)c1ccc(C(=O)Nc2onc3c2CCCC3)cc1 returned Pf Dd2 inh 7.9µM*.
O=C(Cc1ccc(OC(F)(F)F)cc1)NCc1nnc2ccc(-c3ccc(F)cc3)nn12 was read as Pf Dd2 inh inactive.
Screening CC[C@H]1CN(C(C)=O)CC[C@H]1CC(=O)NC1CC1 returned Pf Dd2 inh inactive.
`CC1=C(C(=O)Nc2ccc(C)cc2C)C(c2ccc(Br)cc2)n2ncc(C(=O)Nc3cccc(C)c3)c2N1` (stereo not drawn) gave Pf Dd2 inh 1.1µM*.
For COc1cc(CN2CCCC(c3[nH]ccc3C(N)=O)C2)ccc1F (stereo not drawn) the results were Pf Dd2 inh -29%.
Screening Cc1nc([C@@H]2CN(C(=O)c3cscn3)C[C@H]2C(N)=O)n[nH]1 returned Pf Dd2 inh 1%.
Screening CCOc1ccc(C2Cn3nnc(-c4nc(C)no4)c3CO2)cc1 (stereo not drawn) returned Pf Dd2 inh inactive.
`O=C1NCc2ccccc2CC12CCCN2Cc1ccc2ccccc2n1` (stereo not drawn) gave Pf Dd2 inh 5%.
For O=C(NCc1ccc(Cl)cc1)c1cc2ccc3cccnc3c2[nH]1 the results were Pf Dd2 inh -17%.
Screening CCC(C)NC(=O)CSc1nc2n[nH]c(C)c2c(=N)n1-c1ccc(C)c(Cl)c1 (stereo not drawn) returned Pf Dd2 inh -6%.
For CN(Cc1cccc(-c2nn[nH]n2)c1)c1cc(C2CC(N)C2)ncn1 (stereo not drawn) the results were Pf Dd2 inh -13%.
`O=C(Cc1cn2ccsc2n1)NC1CCOC2(CCOCC2)C1` (stereo not drawn) gave Pf Dd2 inh -1%.
Screening CCc1cccc2c(C(CC(=O)NC(C)C(C)C)c3ccc(OC)c(OC)c3)c[nH]c12 (stereo not drawn) returned Pf Dd2 inh -4%.
Screening CC(=O)N1CCC(N2C[C@@H](CO)[C@H](NC(=O)c3ccccc3)C2)CC1 returned Pf Dd2 inh 26%.
Screening CCN(CC)S(=O)(=O)c1ccc2oc(C(=O)NCc3ccccc3OC)c(C)c2c1 returned Pf Dd2 inh 7.9µM*.
Screening COC(=O)c1ccc2c(c1)nc1n2[C@@H](CNCc2ccc(S(C)(=O)=O)cc2)COC1 returned Pf Dd2 inh -20%[44.1 µM].
Cn1cccc1CN1CC[C@@H]2C(=O)NCCCCCCN(Cc3ccncc3)[C@@H]2C1 was read as Pf Dd2 inh 6.3µM*.
O=c1[nH]cccc1-c1nccc(C2(c3ccccc3Cl)CCNCC2)n1 was read as Pf Dd2 inh -21%.
For COc1ccc(NC(=O)NCc2c(-n3cccc3)sc3c2CCCC3)c(OC)c1 the results were Pf Dd2 inh 9%.
`COc1ccccc1C(O)c1nc(Nc2cccc(F)c2)n[nH]1` (stereo not drawn) gave Pf Dd2 inh inactive.
COc1ccc2cc1Nc1ccc(cc1)C[C@H](NCc1cccc(C(=O)O)c1)C(=O)N(C)[C@H](C(=O)Nc1ccccc1OCc1ccccc1)C2 was read as Pf Dd2 inh 2µM*.
For Cc1ccc(C)c(OCC(=O)N[C@H]2CCOC[C@H]2C2CCOCC2)c1C the results were Pf Dd2 inh 0%.
`CC(C)NC(=O)N[C@H]1CCN2C(=O)c3cc(-c4ccc5c(c4)OCO5)ccc3NC(=O)[C@@H]2C1` gave Pf Dd2 inh inactive.
CCOC(=O)c1c(C)oc2nc(C)nc(NCCc3ccc(Cl)cc3)c12 was read as Pf Dd2 inh -18%.
Screening O=C(N[C@@H]1CN(C(=O)Nc2ccc(OC(F)(F)F)cc2)CCC[C@H]1O)c1ccc(OCCN2CCOCC2)cc1 returned Pf Dd2 inh inactive.
Screening CC(C)(C)CC(=O)NCC(c1ccc2c(c1)OCO2)N1CCN(c2ccccc2)CC1 (stereo not drawn) returned Pf Dd2 inh 7.1µM*.
Screening CC(=O)NCCCC(=O)N1CCN(c2cccc(C=O)c2)C(=O)C1 returned Pf Dd2 inh 6%.

Bioassay records from PubChem.
